Screens deposited in PubChem by University of Kansas High Throughput Screening Laboratory.
Sampled rows, rich in hits. Any-hit rate of the full collection: about 3.5%.
Pf apPOL inh: Pf-apPOL inhibitors, biochemical, fluorescence. Recombinant Pf-apPOL, molecular beacon fluorescence, 1.5 h. inhibition, % at 10 µM. 0.25% of 210,000 active. AID 1794808, 2022
mHTT-CaM PPI inh: mutant huntingtin-calmodulin interaction inhibitors – biochemical, AlphaScreen, primary screen; P42858; AlphaScreen His-mHTT/GST-CaM binding, luminescence; inhibition, % at 15 µM; 3.6% of 190,000 active; AID 1671202, 2021;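 also: 0% = both proteins with DMSO and 100% = one protein alone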
Starred values were filed as active, the others as inactive. Rule as the data show it: active = inhibition above about 50%; inactive = the rest.

Results for Cc1ccc(NS(=O)(=O)c2ccc(F)cc2)c(NS(=O)(=O)c2ccc(F)cc2)c1 ?
Pf apPOL inh: 0.4; mHTT-CaM PPI inh: 0.5

What do the screens show for `O=C(Nc1c2c(nn1-c1ccc(F)cc1)CSC2)c1ccccc1F`?
Pf apPOL inh: -2.9; mHTT-CaM PPI inh: 42.0

How did COc1cc([N+](=O)[O-])cc(C=Nc2ncccc2O)c1O do in these assays?
Pf apPOL inh: 2.6; mHTT-CaM PPI inh: 72.0*

Results for C=CC(C)(C)OCC(O)CN1CCC(Cc2ccccc2)CC1 (centres undefined) ?
Pf apPOL inh: 2.0; mHTT-CaM PPI inh: -2.0

What do the screens show for `O=C(NC(Nc1ccc(Cl)cc1)C(Cl)(Cl)Cl)c1ccco1` (centres undefined)?
Pf apPOL inh: 4.4; mHTT-CaM PPI inh: 3.0

Results for Cc1cc(NS(=O)(=O)c2ccccc2)c(C(C)C)c(Br)c1O ?
Pf apPOL inh: 0.9; mHTT-CaM PPI inh: 5.0

What do the screens show for `O=C(NCCc1ccccc1)C1CC(=O)N(CCc2c[nH]c3ccc(F)cc23)C1` (centres undefined)?
Pf apPOL inh: -5.0; mHTT-CaM PPI inh: 35.6

How did Oc1c(C=Nc2ccc(F)cc2)[nH]c2ccc(Br)c(Cl)c12 do in these assays?
Pf apPOL inh: 9.9; mHTT-CaM PPI inh: 5.0

Results for O=C(NC1CCCCC1)C1CCCN(c2ncnc3c2nc2n3CCCCC2)C1 (centres undefined) ?
Pf apPOL inh: -1.5; mHTT-CaM PPI inh: 5.0

Results for CCc1csc2nc(C)c(NC(=O)C(C)C)c(=O)n12 ?
Pf apPOL inh: 0.2; mHTT-CaM PPI inh: -8.8

How did CCOC(=O)N1CCC(NC(=O)C2CCN(c3cc(=O)n(C)c(=O)n3CC)CC2)CC1 do in these assays?
Pf apPOL inh: -3.6; mHTT-CaM PPI inh: 45.8

How did COc1ccc(S(=O)(=O)N=C2C=C(Nc3ccccc3)C(=O)c3ccccc32)cc1 do in these assays?
Pf apPOL inh: 11.4; mHTT-CaM PPI inh: 88.0*

What do the screens show for `O=C1C2=C(Nc3ccccc3SC2c2ccccc2)c2ccccc21` (centres undefined)?
mHTT-CaM PPI inh: 73.5*

Results for O=C1CCCc2oc3ccc(NS(=O)(=O)c4cc([N+](=O)[O-])ccc4Cl)cc3c21 ?
Pf apPOL inh: 10.1; mHTT-CaM PPI inh: 27.0

How did COc1ccccc1C1SCCN1C(=O)Nc1ccc(Cl)c(Cl)c1 (centres undefined) do in these assays?
Pf apPOL inh: -6.2; mHTT-CaM PPI inh: 97.0*

Results for CCC(=O)N1CCc2sc(S(=O)(=O)Nc3cccc(C)c3C)cc2C1 ?
Pf apPOL inh: -4.9; mHTT-CaM PPI inh: -1.3

Results for CC(C(=O)NCCc1ccc(S(N)(=O)=O)cc1)n1nc(-c2ccc(F)cc2)ccc1=O (centres undefined) ?
Pf apPOL inh: -9.1; mHTT-CaM PPI inh: -14.9

What do the screens show for `O=C1C(=Cc2cccnc2)Oc2cc(O)ccc21`?
Pf apPOL inh: -4.4; mHTT-CaM PPI inh: 4.3

Results for CC(C)(C)C1CC=C2C(C#N)=C(N)C(C#N)(C#N)C(c3ccccc3)C2C1 (centres undefined) ?
Pf apPOL inh: -9.7; mHTT-CaM PPI inh: 25.0

How did O=C(c1ccccc1C(F)(F)F)N1CCc2nc(-c3ccccc3)ncc2C1 do in these assays?
Pf apPOL inh: 0.6; mHTT-CaM PPI inh: 14.8

What do the screens show for `Cc1nn2c(CNC(=O)Cc3cccc(Cl)c3)c(C)nc2s1`?
Pf apPOL inh: 0.2; mHTT-CaM PPI inh: 2.2

What do the screens show for `Brc1ccc(-c2csc(Nc3ccc4c(c3)OCO4)n2)cc1`?
Pf apPOL inh: -4.2; mHTT-CaM PPI inh: 61.0*

How did Cc1cc(C)cc(N2C(=O)CSC23C(=O)Nc2ccc(Br)cc23)c1 (centres undefined) do in these assays?
Pf apPOL inh: -9.7; mHTT-CaM PPI inh: 56.0*

What do the screens show for `CS(=O)(=O)N(Cc1ccccc1)c1ccc(C(=O)Nc2ccc(F)cc2)cc1`?
Pf apPOL inh: 0.5; mHTT-CaM PPI inh: 7.0

Results for Cc1oc(C2CCN(C(=O)c3ccc4c(c3)OCO4)CC2)nc1C(=O)N1CCCCC1 ?
Pf apPOL inh: 0.6; mHTT-CaM PPI inh: 0.6

How did N#CCCN1CCN(C(=O)c2ccc(N3CCNC(c4ccccc4)C3)nc2)CC1 (centres undefined) do in these assays?
Pf apPOL inh: 4.4; mHTT-CaM PPI inh: 4.5

What do the screens show for `COc1ccc(OC)c(NC(=O)c2c(NCc3ccncc3)sc3c2CCC3)c1`?
Pf apPOL inh: -14.9; mHTT-CaM PPI inh: 88.0*

How did O=C1NC(=O)N(c2ccccc2F)C(=O)/C1=C/c1cn(CC(=O)N2CCCCC2)c2ccccc12 do in these assays?
Pf apPOL inh: -2.4; mHTT-CaM PPI inh: 59.0*

What do the screens show for `Cc1ccc(N=Cc2cc3c(cc2[N+](=O)[O-])OCO3)cc1I`?
Pf apPOL inh: -8.0; mHTT-CaM PPI inh: 55.0*

What do the screens show for `CC(=O)c1ccc(N2C(=O)C3C4C=CC(CO)(O4)C3C2=O)cc1` (centres undefined)?
Pf apPOL inh: 0.0; mHTT-CaM PPI inh: 0.0

What do the screens show for `O=C(CN1CCC2(CC1)N=C(c1cccc(Cl)c1)C(=O)N2)Nc1cccc(Cl)c1`?
Pf apPOL inh: -2.1; mHTT-CaM PPI inh: 46.0

What do the screens show for `Cc1ccc(C2=NN3C(C2)c2ccccc2OC3c2ccccc2)o1` (centres undefined)?
Pf apPOL inh: -8.3; mHTT-CaM PPI inh: 30.0

What do the screens show for `Cc1c(C(=O)N2CCN(C)CC2)c(CC(C)C)nn1-c1ccc(Cl)cc1`?
Pf apPOL inh: -2.7; mHTT-CaM PPI inh: 1.7

How did CN(c1cc2c(c3c1ccn3C)C1CCC2C1)C1CCCCC1 (centres undefined) do in these assays?
Pf apPOL inh: -3.2; mHTT-CaM PPI inh: 70.3*

How did C=CCNC(=O)c1oc2ccc(S(=O)(=O)N3CC(C)CC(C)C3)cc2c1C (centres undefined) do in these assays?
Pf apPOL inh: -14.5; mHTT-CaM PPI inh: 77.0*

How did C=CCSc1nc2[nH]c(=O)cc(O)c2s1 do in these assays?
mHTT-CaM PPI inh: -5.0

How did Cc1ccc(NC(=O)N2CCCC2c2c(C)noc2C)cc1C (centres undefined) do in these assays?
Pf apPOL inh: -5.6; mHTT-CaM PPI inh: -4.9

How did CCOc1ccc(-n2c(SC(CC)C(=O)N(CC)CC)nc3n[nH]c(C)c3c2=N)cc1 (centres undefined) do in these assays?
Pf apPOL inh: -2.7; mHTT-CaM PPI inh: 52.0*

What do the screens show for `Nc1c(C(=O)C23CC4CC(CC(C4)C2)C3)sc2sc3c(O)cc(=O)[nH]c3c12`?
mHTT-CaM PPI inh: 51.7*

What do the screens show for `CCCCC[C@@H](C)N1C[C@@H](COCc2ccccc2)Oc2cc(N3CC[C@H](O)C3)ccc2S1(=O)=O`?
Pf apPOL inh: -3.3; mHTT-CaM PPI inh: 89.7*

Results for CSc1ccccc1NC(=O)C(=O)NCC1CCN(C(=O)Nc2ccc(F)cc2)CC1 ?
Pf apPOL inh: -1.8; mHTT-CaM PPI inh: 15.6

Results for O=C(Nc1nc(-c2ccccn2)cs1)c1ccc(S(=O)(=O)N2CCCCC2)cc1 ?
Pf apPOL inh: 1.6; mHTT-CaM PPI inh: 100.0*

Results for COc1ccc(-c2nc3cccnc3n2C2CCN(C(=O)c3cccc(F)c3)C2)cc1 (centres undefined) ?
Pf apPOL inh: 3.4; mHTT-CaM PPI inh: 28.1

What do the screens show for `CNC(=O)Nc1ccc(C2(C(=O)N3CCN(c4cccc(Cl)c4)CC3)CCC2)cc1`?
Pf apPOL inh: 1.4; mHTT-CaM PPI inh: 67.2*
